Test results from PubChem BioAssay.
Active and inactive are the calls of the source. Unless noted, no rule for the calls is given here.

What was measured:
[1] = compounds binding Alexa647 anti-His antibody – biochemical, small-molecule microarray, 635 nm fluorescence, artefact control for SMM control protein annotation, primary screen (AID 1128); conditions: higher = more signal;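 also: score merges feature fluorescence with signal-to-noise for each printed compound spot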
[2] = test system: Human papillomavirus type 1a E7 protein (residues 1-88); test: HPV1a E7 small-molecule binders, primary screen, biochemical, small-molecule microarray, residues 1-88, 635 nm (AID 1129); conditions: small-molecule microarray binding, fluorescence 635 nm; higher = more signal
[3] = target: Focal adhesion kinase 1 (Homo sapiens) (UniProt Q05397); test: PTK2 protein binding on printed compound slides – biochemical, small-molecule microarray, 635/667 nm fluorescence, BSA, DTT, primary screen (AID 1130); conditions: 635 nm fluorescence, higher = more signal;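 also: composite of spot emission at 667 nm and signal to noise over triplicate slides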
Sequence of Focal adhesion kinase 1 (Homo sapiens) (Q05397 whole entry, looked up): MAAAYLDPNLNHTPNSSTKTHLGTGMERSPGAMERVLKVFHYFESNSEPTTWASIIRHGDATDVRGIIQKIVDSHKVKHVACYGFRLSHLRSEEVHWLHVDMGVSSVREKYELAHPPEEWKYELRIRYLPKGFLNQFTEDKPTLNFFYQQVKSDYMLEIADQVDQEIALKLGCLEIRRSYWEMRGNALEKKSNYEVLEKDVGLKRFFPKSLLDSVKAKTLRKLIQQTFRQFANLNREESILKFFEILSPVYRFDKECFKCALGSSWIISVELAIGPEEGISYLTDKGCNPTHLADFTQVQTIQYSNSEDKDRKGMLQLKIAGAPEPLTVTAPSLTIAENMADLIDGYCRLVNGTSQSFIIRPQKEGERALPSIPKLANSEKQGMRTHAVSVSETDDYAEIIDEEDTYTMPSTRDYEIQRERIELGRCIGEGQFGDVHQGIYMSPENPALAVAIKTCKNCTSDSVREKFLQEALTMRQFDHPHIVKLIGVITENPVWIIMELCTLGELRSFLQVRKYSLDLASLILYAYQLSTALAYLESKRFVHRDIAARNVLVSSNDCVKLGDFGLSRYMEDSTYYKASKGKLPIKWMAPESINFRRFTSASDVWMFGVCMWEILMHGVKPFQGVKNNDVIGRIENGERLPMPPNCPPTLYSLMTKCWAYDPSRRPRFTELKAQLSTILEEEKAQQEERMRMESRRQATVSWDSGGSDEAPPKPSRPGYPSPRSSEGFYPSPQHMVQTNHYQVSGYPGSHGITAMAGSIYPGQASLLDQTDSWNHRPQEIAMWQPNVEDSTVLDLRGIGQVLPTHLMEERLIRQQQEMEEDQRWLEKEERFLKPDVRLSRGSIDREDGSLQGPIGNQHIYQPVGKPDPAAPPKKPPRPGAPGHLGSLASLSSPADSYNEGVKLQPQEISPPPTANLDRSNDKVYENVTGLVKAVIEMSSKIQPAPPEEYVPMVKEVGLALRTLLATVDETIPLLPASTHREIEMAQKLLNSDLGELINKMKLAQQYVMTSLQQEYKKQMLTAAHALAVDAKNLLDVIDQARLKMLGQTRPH

[4] = test system: Fibrinogen (Alexa647-labelled); test: Alexa647-fibrinogen binding to printed small molecules – biochemical, small-molecule microarray, 635/667 nm fluorescence, artefact control for SMM control-protein annotation, profiling panel (AID 1131); conditions: fibrinogen-A647 binding fluorescence, higher = more signal;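 also: z-score merges 667 nm fluorescence with per-spot signal-to-noise over triplicate slides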
[5] = target: Follistatin (Homo sapiens) (UniProt P19883); test: FST protein binding to printed compounds – biochemical, small-molecule microarray, 635/667 nm fluorescence, primary screen (AID 1132); conditions: 635 nm fluorescence, higher = more signal
Sequence of Follistatin (Homo sapiens) (P19883 whole entry, looked up): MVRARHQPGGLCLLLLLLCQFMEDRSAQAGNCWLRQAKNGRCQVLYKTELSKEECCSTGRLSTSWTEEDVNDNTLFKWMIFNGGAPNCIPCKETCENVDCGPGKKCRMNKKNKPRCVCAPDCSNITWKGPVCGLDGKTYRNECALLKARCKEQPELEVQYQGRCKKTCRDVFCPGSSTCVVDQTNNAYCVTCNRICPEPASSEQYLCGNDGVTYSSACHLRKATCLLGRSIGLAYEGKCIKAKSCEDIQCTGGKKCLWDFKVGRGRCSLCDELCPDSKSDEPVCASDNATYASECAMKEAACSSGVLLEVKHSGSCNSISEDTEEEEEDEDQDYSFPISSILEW

[6] = target: Fibroblast growth factor 2 (Homo sapiens) (UniProt P09038); test: basic fibroblast growth factor binding to printed compounds – biochemical, small-molecule microarray, 635/667 nm fluorescence, primary screen (AID 1133); conditions: FGF2, fluorescence 635/667, higher = more signal
Sequence of Fibroblast growth factor 2 (Homo sapiens) (P09038 whole entry, looked up): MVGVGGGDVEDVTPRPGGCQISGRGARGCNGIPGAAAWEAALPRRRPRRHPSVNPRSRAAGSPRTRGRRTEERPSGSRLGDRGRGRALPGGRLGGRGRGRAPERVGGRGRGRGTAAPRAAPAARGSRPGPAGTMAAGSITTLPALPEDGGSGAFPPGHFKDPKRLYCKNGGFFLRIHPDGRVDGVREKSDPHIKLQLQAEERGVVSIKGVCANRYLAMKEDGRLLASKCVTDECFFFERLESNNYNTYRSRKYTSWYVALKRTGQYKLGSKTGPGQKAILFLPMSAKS

[7] = JC-1 mitochondrial potential readout, lung cancer cells – cell-based, A549, JC-1 fluorescence, basal, 24 h, 100 nL, profiling panel (AID 1138); conditions: higher = more signal;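 also: A549 lung adenocarcinoma cells under basal conditions with no added stimulus; test concentration not given here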
[8] = test system: Lefty1; test: Lefty1 protein binding to printed compounds – biochemical, small-molecule microarray, 635/667 nm fluorescence, primary screen (AID 1139); conditions: fluorescence 635/667, higher = more signal
[9] = test system: wheat germ agglutinin (Triticum aestivum), Alexa647-labelled; test: Alexa647-WGA lectin binding to printed small molecules – biochemical, small-molecule microarray, 635/667 nm fluorescence, artefact control for SMM control-protein annotation, profiling panel (AID 1140); conditions: WGA-A647 binding, 635 nm fluorescence, higher = more signal;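 also: score merges 667 nm feature emission with signal to noise over triplicate slides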
[10] = target: Luciferin 4-monooxygenase (Photinus pyralis) (UniProt P08659); test: inhibition of purified Photinus pyralis luciferase – biochemical, luminescence, purified enzyme, 2006 set, primary screen (AID 1141); conditions: purified firefly luciferase, SteadyGlo luminescence, 30 min; higher = more signal, called active from +8 up or from −8 down;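 also: cell-free assay with purified firefly luciferase at 100 ng per well in PBS; test concentration not given here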
Sequence of Luciferin 4-monooxygenase (Photinus pyralis) (P08659 whole entry, looked up): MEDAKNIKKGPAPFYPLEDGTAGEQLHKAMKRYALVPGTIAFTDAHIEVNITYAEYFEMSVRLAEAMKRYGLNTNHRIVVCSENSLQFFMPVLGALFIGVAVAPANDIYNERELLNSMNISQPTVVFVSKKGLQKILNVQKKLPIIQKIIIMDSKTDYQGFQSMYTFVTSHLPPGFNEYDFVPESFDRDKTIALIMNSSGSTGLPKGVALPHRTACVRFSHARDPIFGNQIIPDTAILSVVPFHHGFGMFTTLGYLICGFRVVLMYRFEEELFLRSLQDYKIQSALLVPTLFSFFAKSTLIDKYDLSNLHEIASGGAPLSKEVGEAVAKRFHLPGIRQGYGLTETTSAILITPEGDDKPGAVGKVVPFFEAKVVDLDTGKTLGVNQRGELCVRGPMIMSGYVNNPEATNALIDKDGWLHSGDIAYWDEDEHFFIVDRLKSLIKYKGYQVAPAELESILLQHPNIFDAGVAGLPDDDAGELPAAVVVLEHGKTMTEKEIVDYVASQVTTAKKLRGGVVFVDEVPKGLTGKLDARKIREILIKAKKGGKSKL

[11] = test system: Wnt5a (protein binding on small-molecule microarray); test: small molecules binding Wnt5a protein – biophysical, small-molecule microarray, 635/667 nm fluorescence, primary screen (AID 1142); conditions: 635 nm fluorescence, higher = more signal;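 also: fluorescence read at 667 nm with signal to noise per printed feature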
[12] = ATP-based viability of Huh7 replicon cells – cell-based, CellTiter-Glo luminescence, basal, 48 h, cytotoxicity control for HCV replication inhibitor project, primary screen (AID 1143); conditions: higher = more signal, called active from +8 up or from −8 down;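 also: Huh7 hepatoma cells carrying a hepatitis C replication reporter with no stimulus; test concentration not given here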
[13] = Pseudomonas biofilm growth suppression – PAO1 strain, BacTiter-Glo luminescence, LB-PBS, primary screen (AID 1144); conditions: P. aeruginosa PAO1 biofilm, 12 h, higher = more signal
[14] = basal CRE-LacZ reporter activity in PC12 – cell-based, unstimulated, primary screen (AID 1145); conditions: no forskolin, luminescence, 4.5 h, higher = more signal, called active from +8 up or from −8 down
[15] = forskolin-driven CRE-LacZ activity in PC12 – cell-based, CRE-LacZ reporter, forskolin-stimulated, primary screen (AID 1146); conditions: luminescence, 4.5 h, higher = more signal, called active from +8 up or from −8 down;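 also: PC12 cells with 6xCRE LacZ reporter stimulated by forskolin 10 µM; beta-galactosidase reporter signal reflecting CREB driven transcription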
[16] = target: Streptavidin (Streptomyces avidinii) (UniProt P22629); test: compounds binding control protein streptavidin – biophysical, small-molecule microarray, 635/667 nm fluorescence, artefact control for SMM compound annotation, primary screen (AID 1147); conditions: higher = more signal;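 also: signal reflects streptavidin binding to arrayed compounds as a control protein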
Sequence of Streptavidin (Streptomyces avidinii) (P22629 whole entry, looked up): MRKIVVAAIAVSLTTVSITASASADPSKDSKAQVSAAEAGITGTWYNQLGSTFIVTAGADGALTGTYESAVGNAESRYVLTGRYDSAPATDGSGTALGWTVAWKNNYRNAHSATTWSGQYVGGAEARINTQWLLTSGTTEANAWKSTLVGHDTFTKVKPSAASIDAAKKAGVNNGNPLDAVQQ

[17] = probe aInhba binding on compound microarray – biochemical, small-molecule microarray, 635/667 nm fluorescence, primary screen (AID 1148); conditions: higher = more signal;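 also: score merges 667nm spot fluorescence with signal-to-noise for antibody binding to printed compounds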
[18] = target: Torsin-1A (Homo sapiens) (UniProt O14656); test: TOR1A wild-type binding on microarray – cell lysate, small-molecule microarray, lysate, 635/667 nm, primary screen (AID 1149); conditions: COS7 hTOR1A-WT lysate, 635 nm fluorescence, higher = more signal
Sequence of Torsin-1A (Homo sapiens) (O14656 whole entry, looked up): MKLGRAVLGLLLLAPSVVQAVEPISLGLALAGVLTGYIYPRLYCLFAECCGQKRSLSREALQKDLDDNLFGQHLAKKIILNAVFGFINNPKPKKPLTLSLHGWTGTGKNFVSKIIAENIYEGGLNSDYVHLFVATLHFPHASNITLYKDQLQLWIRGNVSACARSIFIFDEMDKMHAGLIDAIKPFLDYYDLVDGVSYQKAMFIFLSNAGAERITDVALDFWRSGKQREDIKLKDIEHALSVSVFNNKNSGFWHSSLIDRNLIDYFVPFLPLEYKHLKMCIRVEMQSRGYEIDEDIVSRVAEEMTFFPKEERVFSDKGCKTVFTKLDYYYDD

[19] = target: Torsin-1A (Homo sapiens) (UniProt O14656); test: torsin A mutant lysate binding on microarrays – cell lysate, small-molecule microarray, COS7 lysate, 635/667 nm fluorescence, primary screen (AID 1150); conditions: COS7 hTOR1A mutant lysate, 635 nm fluorescence, higher = more signal;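 also: score pools 667 nm emission and signal to noise measuring lysate protein binding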
[20] = test system: Sonic hedgehog protein (Shh); test: Sonic hedgehog microarray binding compounds – biochemical, small-molecule microarray, 635/667 nm fluorescence, primary screen (AID 1151); conditions: 635 nm fluorescence, higher = more signal;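 also: Shh protein binding to compounds spotted on small-molecule microarray slides; score combines spot fluorescence intensity with signal-to-noise across triplicate slides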

Structure (SMILES)	composite z-score [1]	composite z-score [2]	composite z-score [3]	composite z-score [4]	composite z-score [5]	composite z-score [6]	z-score [7]	composite z-score [8]	composite z-score [9]	z-score [10]	composite z-score [11]	z-score [12]	z-score [13]	z-score [14]	z-score [15]	composite z-score [16]	composite z-score [17]	composite z-score [18]	composite z-score [19]	composite z-score [20]
COc1ccc([Si](C)(C)[C@H]2[C@H](CC(=O)N3Cc4ccccc4C[C@H]3CO)O[C@@]3(C(=O)N(Cc4ccc(N5CCOC5=O)cc4)c4ccccc43)[C@@H]2C)cc1	1.14	0.923	0.109	0.339	1.32	1.39	0.516	1.22	0.396	-0.246 (inactive)	-0.0993	-3.64 (inactive)	-0.3 (inactive)	1.38 (inactive)	-1.01 (inactive)	-0.0564	-0.176	0.787	0.438	2.05
COc1ccc([Si](C)(C)[C@@H]2[C@@H](CCO)O[C@]3(C(=O)N(Cc4ccccc4)c4ccc(NC(=O)[C@H](C)O)cc43)[C@H]2C)cc1	0.888	1.21	1.04	0.851	1.2	0.462	-0.955	1.29	0.417	0.265 (inactive)	0.514	-7.95 (inactive)	-1.07 (inactive)	12.2 (active)	-0.161 (inactive)	0.753	0.108	1.05	0.854	1.95
CC1CC/C=C\[C@H]2OC34C=CCN(C(C)(C)C)C(=O)[C@H]3N(CCCCCO)C(=O)[C@@H]4C2C(=O)O1 (stereo not given in full)	-1.24	-1.07	-0.83	-1.65	-0.898	-0.447	-0.227	-0.113	-0.51	0.152 (inactive)	-0.427	0.356 (inactive)	0.477 (inactive)	-0.35 (inactive)	-0.928 (inactive)	-0.719	-0.253	-0.201	-1.33	0.353
Cn1cccc1C(O)C1C=CC2C(=O)N(c3ccccc3)C(=O)C2N1Nc1ccccc1 (stereo not given)	0.933	1.23	0.848	0.954	1.29	0.984	0.569	0.475	0.557	-0.589 (inactive)	0.402	0.525 (inactive)	-0.758 (inactive)	-0.525 (inactive)	-0.0981 (inactive)	1.77	0.153	0.478	0.726	0.379
CC(C)[Si]1(C(C)C)OCc2cc(-c3ccc(-c4ccc(Cl)c(Cl)c4)o3)nc(-c3ccccc3)c21	-0.534	-1.65	-0.838	-1.32	-0.751	-0.94	-0.447	-0.21	-0.0496	-1.07 (inactive)	-0.345	-0.243 (inactive)	-0.543 (inactive)	0.484 (inactive)	-0.272 (inactive)	-0.832	-0.295	-0.193	-1.15	-0.128
C=CCNC(=O)[C@H]1[C@@H]2C(=O)O[C@@H](c3ccccc3)[C@@H](c3ccccc3)N2[C@@H](c2ccccc2OCCO)[C@]12C(=O)N(C(=O)OCCOC)c1ccc(C#CC3(O)CCCCCC3)cc12	0.977	1.18	0.325	0.579	0.785	0.226	-0.634	0.876	0.763	-1.64 (inactive)	0.358	-5.57 (inactive)	-0.717 (inactive)	-0.258 (inactive)	0.347 (inactive)	-0.139	0.0566	0.216	0.647	1.57
COCCOC(=O)N1C(=O)[C@@]2(c3ccccc31)[C@H](c1ccc(O)cc1)N1[C@H](c3ccccc3)[C@H](c3ccccc3)OC(=O)[C@H]1[C@@H]2C(=O)N1CCN(c2ncccn2)CC1	0.682	1.14	0.666	0.244	1.04	1.43	-0.727	0.806	0.026	0.504 (inactive)	0.019	-3.19 (inactive)	0.109 (inactive)	-0.598 (inactive)	1.09 (inactive)	-0.0184	0.361	0.432	0.997	1.4
CCCCC[C@H]1OC[C@@]23C=C(Br)[C@@H](CC12)[C@@]1(CO1)C3=O (stereo not given in full)	2.98	-0.327	0.215	-0.411	0.0488	-0.165	0.617	0.505	-0.407	-0.0658 (inactive)	-0.233	-0.473 (inactive)	0.931 (inactive)	0.495 (inactive)	0.289 (inactive)	-0.619	-0.128	-0.695	-0.424	0.647
Cc1ccc(C(C)CC(O)C2C=CC3C(=O)N(c4ccccc4)C(=O)C3N2Nc2ccccc2)o1 (stereo not given)	0.943	1.28	0.908	0.821	1.03	-0.0968	-0.592	-0.0661	0.982	-1.22 (inactive)	0.158	-2.95 (inactive)	-0.443 (inactive)	0.636 (inactive)	0.367 (inactive)	1.19	0.0792	0.145	1.11	-0.125
CC#CCO[Si](C#Cc1ccccc1)(C(C)C)C(C)C	-1.71	-1.42	-0.357	-0.965	-0.711	0.0353	-1.01	-0.531	-0.874	0.741 (inactive)	-0.254	-1.35 (inactive)	0.687 (inactive)	-0.985 (inactive)	0.852 (inactive)	-1.07	-0.106	-1.43	-0.811	0.12
